Screening data from PubChem.
Sampled rows, rich in hits. Any-hit rate of the full collection: about 2.3%.
beta cell repl = induces beta-cell replication in MIN6 cells; proliferation, % at 10 µM; MIN6 cells proliferation, ATPlite luminescence, 48 h; cells starved in 0.2% serum; 100% = growth in 10% serum; actives 0.29% (n = 330,000); AID 2380;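 active = compounds whose signal lies at least 3.5 SD above the mean of all wells on their plate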
m-calpain inh = inhibitors of pig calpain II; purified calpain II, fluorogenic peptide substrate, 30 min; inhibition, % at 16 µM; actives 0.37% (n = 220,000); AID 1236;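 active = inhibition above about 50%, limit read from the data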
H9c2 protect = myocardial damage modulation in H9c2 cells | H9c2 cardiomyocytes, H2O2 injury protection, ATPLite, 2 h | protection from H2O2 cell death, % at 20 µM | actives 0.63% (n = 360,000) | AID 588492;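 active = compounds giving at least 50% protection of heart cells from peroxide-induced death in the single-dose screen, raw or plate-pattern-corrected value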
FAS-TE inh = blocks the thioesterase domain of human fatty acid synthase | P49327 | recombinant FAS-TE, OMFH fluorogenic substrate, fluorescence endpoint | inhibition, % at 15 µM | actives 0.67% (n = 360,000);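 active = compounds whose normalised, plate-corrected inhibition of enzyme fluorescence in the single-dose primary screen is 50% or more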
TAG inh = reduces triacylglycerol accumulation in H9c2 cells. AID 651582. Nile Red lipid (TAG) fluorescence; cells loaded with 200 µM oleic acid. actives 0.66% (n = 230,000). inhibition, % at 12.5 µM;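 active = pattern-corrected inhibition of lipid staining of at least 50% with the nuclear-stain viability signal not falling by more than 50%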
aDG glyco act = alpha-DG glycosylation activation; Pro5-aDG cells, alpha-DG glycosylation AlphaScreen (IIH6); 0% Pro5, 100% B10-LARGE cell signal; activation, % at 10 µM; actives 0.22% (n = 360,000);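 active = activation of at least 8% versus controls, or a plate z-score of at least 8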;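 note: Pro5 are CHO cells carrying HIG-tagged alpha-DG that lacks glycosylation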
aDG glyco conf = confirmation of alpha dystroglycan glycosylation activators. shares compounds with aDG glyco act. Pro5-aDG cells, alpha-DG glycosylation, IIH6 AlphaLISA; scaled to LARGE-overexpressing B10 cells as 100%. activation, % at 10 µM (by protocol). actives 17% (n = 600). AID 651671;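 active = activation of at least 7% in one or more replicates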;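 note: cells exposed to compound for two days before detection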
A number is an active result; i = inactive; nt = no result given; ! = repeats disagree.

SMILES	beta cell repl	m-calpain inh	H9c2 protect	FAS-TE inh	TAG inh	aDG glyco act	aDG glyco conf
FC(F)(F)c1cccc(Cc2noc(CN3CCC(c4ccncc4)CC3)n2)c1	i	i	i	i	i	6.1	i
O=C(Nc1cccc(Cl)c1)Nc1sccc1-c1nc2ccccc2s1	i	i	i	i	i	4.4	i
O=C(c1ccccc1)c1ccc(OC(=O)C2CCCCC2)cc1	i	nt	i	i	nt	i	nt
COc1cc2ccccc2cc1C(=O)Nc1nccs1	i	nt	i	i	i	4.0	i
Cc1cc2nc(C3CCCCC3)c(Cc3ccsc3)n2c(C)c1Br	nt	nt	nt	i	nt	i	nt
O=C(Nc1nncs1)C12CC3CC(CC(Cl)(C3)C1)C2	nt	nt	i	i	nt	i	nt
CC(C)CN1C(=O)CSCC1(C)C(=O)NCc1ccccc1 (centres undefined)	nt	nt	nt	nt	nt	i	nt
Cc1cccc(S(=O)(=O)N(C)C[C@H]2OCc3cnnn3CCCC(=O)N([C@H](C)CO)C[C@H]2C)c1	nt	nt	i	i	i	i	nt
O=C(CSc1cccs1)Nc1ccc(Cl)cc1	i	i	i	i	i	3.1	i
Cc1cccc(NC(=O)c2ccc([N+](=O)[O-])s2)c1C	i	i	i	i	i	10	i
O=C(COc1ccc([N+](=O)[O-])cc1)N(Cc1cccs1)C1CCS(=O)(=O)C1 (centres undefined)	i	nt	i	i	nt	i	nt
O=C(/C=C/c1cccs1)Nc1ccc(N2CCOCC2)c(S(=O)(=O)Nc2ccccc2Cl)c1	i	i	i	i	nt	i	nt
CN1CCc2c(sc(NC(=O)c3ccc(C(=O)c4ccccc4)cc3)c2C(N)=O)C1	i	nt	i	i	i	12	i
CCN1CCc2c(sc(NC(=O)c3ccc(S(=O)(=O)N4CC(C)OC(C)C4)cc3)c2C(N)=O)C1 (centres undefined)	i	nt	i	i	nt	17	i
CC1=CC(C)(C)N2C(=O)C3(C(C#N)=C(N)Oc4cc(C)oc(=O)c43)c3cc(C)cc1c32 (centres undefined)	i	nt	i	i	i	i	nt
CCc1ccc(C2c3[nH]c4ccccc4c3CCN2C(=O)CN2CCN(CC)CC2)cc1 (centres undefined)	i	i	i	i	i	8.0	13
C[C@H](O)[C@@H]1CN2CCc3c([nH]c4ccc(-c5ccc6c(c5)OCO6)cc34)[C@@H]2C[C@@H]1N(C)C(=O)NC1CCCCC1	nt	nt	i	i	i	i	nt
NC(CCc1ccccc1)c1csc(Nc2ccc(C(=O)NCCO)cc2)n1 (centres undefined)	nt	nt	i	i	i	i	nt
CN(C)c1nc(-c2cn(CCC#N)c3ccccc23)cs1	i	nt	i	i	nt	5.1	i
CC1(C)CC2(C)OCCN2C(=S)N1 (centres undefined)	i	i	i	i	i	3.3!	i
O=C(C[C@H]1CC[C@@H]2[C@H](COC[C@H](O)CN2C(=O)c2cnccn2)O1)NCc1ccc(Cl)cc1	nt	nt	nt	nt	nt	i	nt
CC(C)(C)c1ccc(C(=O)Nc2ccc(Cl)cc2)cc1	i	i	i	i	nt	i	nt
CC(C)COc1cccc(C(=O)NNC(=O)C2COc3ccccc3O2)c1 (centres undefined)	i	nt	i	i	i	6.2	i
COc1ccc(C(=O)N/C(=C/c2cccnc2)C(=O)N2CCCCCC2)cc1OC	i	nt	i	i	nt	i	nt
COc1ccc(OC)c(S(=O)(=O)Nc2cccc(-c3ccc(N4CCCCCC4)nn3)c2)c1	i	nt	i	i	nt	i	nt
O=C(Cn1cc(C(F)(F)F)cc(Cl)c1=O)NCc1ccc(Cl)cc1Cl	i	nt	i	i	nt	i	nt
Cc1csc(NC(=O)C2CCCN(S(=O)(=O)c3ccc4c(c3)oc(=O)n4C)C2)n1 (centres undefined)	i	i	i	i	i	9.1	i
Cc1ccc(OCCCCNC2CCCCC2)c(C)c1	i	i	i	i	nt	6.9	i
O=C(NCc1ccccc1F)Nc1nnc([C@@H]2C[C@H](O)[C@@H](CO)O2)s1	nt	nt	i	i	i	i	nt
CCN(CC)S(=O)(=O)c1ccc(C)c(NC(=S)N2CCN(C/C=C/c3ccccc3)CC2)c1	i	i	i	i	i	8.6	i
